# Rows were chosen to be rich in hits. Some 9% of all compounds tested hit in one or more screens of this group.
# G9a inh – qHTS Assay for Inhibitors of Histone Lysine Methyltransferase G9a. Histone-lysine N-methyltransferase EHMT2 (Homo sapiens), Q96KQ7. G9a H3K9 monomethylation, AlphaScreen, 2 h. Potency, µM (series often up to 102 µM), hits mostly inhibitors. actives 8.8% (n = 350,000). AID 504332, 2011; further: nearly all actives have a fitted effect of over 75% in size
# Target sequence (Q96KQ7 913-1193 limits assumed): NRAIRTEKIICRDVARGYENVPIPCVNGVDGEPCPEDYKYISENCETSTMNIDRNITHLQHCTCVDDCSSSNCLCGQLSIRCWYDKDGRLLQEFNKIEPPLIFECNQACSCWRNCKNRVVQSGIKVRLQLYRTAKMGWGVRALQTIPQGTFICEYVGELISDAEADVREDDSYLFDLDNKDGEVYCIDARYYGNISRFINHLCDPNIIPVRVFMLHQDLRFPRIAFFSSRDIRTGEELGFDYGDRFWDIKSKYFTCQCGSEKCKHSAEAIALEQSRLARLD
#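 Signal arises when biotinylated H3K9 peptide, once monomethylated, bridges streptavidin donor and antibody-captured acceptor beads. Enzyme at 20 nM was preincubated 15 min with test compounds; peptide 500 nM and SAM 20 uM then reacted for 2 h.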
# JMJD2A Tudor – qHTS Assay for Inhibitors of JMJD2A-Tudor Domain. AlphaScreen JMJD2A-Tudor / H3K4me3 peptide binding. actives 4.4% (n = 390,000). Potency, µM (top dose mostly 114 µM), actives largely listed as inhibitors; further: nearly all actives have a fitted effect of over 50% in size
# BAZ2B block – qHTS Assay for Inhibitors of BAZ2B; Bromodomain adjacent to zinc finger domain protein 2B (Homo sapiens), Q9UIF8; AlphaScreen BAZ2B-H3K14Ac peptide displacement; Potency, µM (top dose mostly 114 µM), actives largely listed as inhibitors; actives 4.4% (n = 360,000); further: nearly all actives have a fitted effect of over 60% in size
#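 BAZ2B (50 nM) with biotin-H3(5-23)K14Ac peptide (50 nM) in PBS pH 7.4, 0.01% Tween-20, preformed 30 min, then compound 30 min at room temperature; top concentration 110uM. AlphaScreen streptavidin donor/nickel chelate acceptor beads (10 ug/mL final), 20 min dark, signal read.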
# HP1b binding inh – HTS for Inhibitors of HP1-beta Chromodomain Interactions with Methylated Histone Tails. Chromobox protein homolog 1 (Homo sapiens), P83916. AlphaScreen HP1-beta / biotin-H3K9me3 peptide binding. Potency, µM (series often up to 114 µM), actives largely listed as inhibitors. actives 0.56% (n = 390,000); further: nearly all actives have a fitted effect of over 70% in size
# Target sequence (P83916 whole entry, looked up): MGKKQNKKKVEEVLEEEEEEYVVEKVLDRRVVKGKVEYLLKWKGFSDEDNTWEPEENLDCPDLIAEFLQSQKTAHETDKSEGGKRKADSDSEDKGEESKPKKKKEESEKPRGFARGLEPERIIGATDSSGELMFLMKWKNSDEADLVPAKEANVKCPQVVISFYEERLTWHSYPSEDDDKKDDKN
#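 Compound inhibition of the preformed complex between 50 nM HP1-beta and 50 nM biotinylated H3K9me3 peptide was read by AlphaScreen. Buffer was PBS pH 7.4 with 0.01% Tween-20. Incubations ran 30 min at room temperature, with 10 ug/mL donor/acceptor beads.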
# PLK1 PBD block – qHTS for Inhibitors of PLK1-PDB (polo-like kinase 1 - polo-box domain): Primary Screen; Serine/threonine-protein kinase PLK1 (Homo sapiens), P53350; Plk1 PBD binding of FITC phosphopeptide, fluorescence polarization; Potency, µM, actives largely listed as inhibitors; actives 2.8% (n = 360,000); further: series mostly up to about 57 µM; nearly all actives have a fitted effect of over 65% in size
# 12-LOX inh – Primary qHTS assay for inhibitors of human arachidonate 12S-lipoxygenase (ALOX12): Round 2; Polyunsaturated fatty acid lipoxygenase ALOX12 (Homo sapiens), P18054; Potency, µM (series often up to 108 µM), most hits filed as inhibitors; actives 1.1% (n = 580,000); purified 12hLO, xylenol orange hydroperoxide absorbance
#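 Purified human 12hLO at 150 nM in 25 mM Hepes, 0.01% Triton X-100, pH 7.0, preincubated 15 min at room temperature with compound. Reaction started with 40 uM arachidonic acid, 30 min at room temperature. Hydroperoxide measured by Fe-xylenol orange, 573/405 nm absorbance ratio.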
# Numbers stand for hits; 0 = inactive; ? = inconclusive; - = not tested or not shown; [ ] = dose if it differs, or a comment. The call rests on the fitted dose curve; in most records, active means well fitted curve in the direction sought with a large enough effect; inconclusive means small, poorly fitted or top-dose-only effect, or another doubt; inactive means no such curve, though single readings can be large; an effect the other way counts as inactive or inconclusive.
SMILES,G9a inh,JMJD2A Tudor,BAZ2B block,HP1b binding inh,PLK1 PBD block,12-LOX inh
O=C(c1ccccc1)N1N=C(c2ccccc2)CC1c1ccccc1O (stereo not drawn),?,11µM,?,?,3.4µM,0
CC(C)(C)C(=O)Nc1nnc(Cc2ccccc2)s1,0,0,0,0,0,0
Cc1ccc(-n2cc(CNCCc3ncc(C)[nH]3)c(-c3ccc(F)cc3)n2)cc1,0,56µM,?,0,0,0
Cc1nc2c(cc1NC(=O)c1ccccc1)nc(C)n2Cc1ccccc1,0,0,0,0,0,0
CCCC1=NN(C(=O)Cc2ccc(OC)c(OC)c2)C(O)(C(F)(F)F)C1 (stereo not drawn),0,0,0,0,0,0
COc1ccccc1NC(=S)NC(=O)c1ccc(-c2ccc(Cl)cc2)o1,0,0,0,0,0,?
O=C(CCN1CCN(CCO)CC1)Nc1ccc(C2CCCC2)cc1,?,0,?,0,0,44.7µM
Cc1ccc(C)c(Nc2nc(N)c3ccccc3n2)c1,50.1µM,0,0,0,0,?
Cc1nc(N2CCN(C)CC2)c2sc(=S)n(-c3ccccc3)c2n1,40µM,0,0,0,0,0
N#Cc1cccc(NC(=O)N2CC3(CCN(C(=O)c4cnccn4)CC3)C2)c1,0[12.7 µM],-,-,-,-,0
CSc1nnc(-c2ccco2)c(-c2ccco2)n1,?,0[11.4 µM],20µM,?,27µM,22µM
Cc1ccc(NC(=O)C2(c3ccccc3)CCCC2)cc1,-,-,-,-,-,0
CC(C)OC(=O)C(C#N)c1nc2ccccc2nc1N1CCCC1 (stereo not drawn),11µM,0,0,0,0,-
Cc1[nH][nH]c(=O)c1C(c1ccc(Br)cc1)c1c(C)[nH][nH]c1=O,0,0,0,0,?,0
COc1cccc(/C=N/n2c(SC)nnc2-c2ccccc2)c1O,8.9µM,0,?,0,0,0
CCOC(=O)CCS(=O)(=O)c1nc(-c2ccccc2)cc(C(F)(F)F)n1,2.8µM,0,0,0,?,?
CCn1c(C2CCN(Cc3ccccc3)CC2)n[nH]c1=S,0,3.5µM,0,0,0,0
O=C(O)CC/C(=C\c1ccccc1[N+](=O)[O-])c1nc2ccccc2s1,0,0,0,0,0,0
O=C1C(=Cc2cccs2)C(=O)c2ccccc21,0,0,0,0,8.4µM,0
c1cc(-c2noc(CSc3nnnn3C3CC3)n2)cs1,-,-,-,-,-,0
Nc1ncc(N=Nc2cc(C(=O)O)ccc2Cl)s1,0,?,89µM,?,?,?
O=C(c1[nH]ncc1[N+](=O)[O-])N1CCOCC1,0,0,0,0,0,?
O=C(Nc1ccccc1)Nc1cccc2nsnc12,0[12.7 µM],0,0,0,0,39.8µM
O=C(CCc1c[nH]c2ccccc12)Nc1ccccc1,-,-,-,-,-,0
CCOC(=O)c1c(C)[nH]c(N=Nc2cccc(C)c2)c1C,?,25.1µM,25.1µM,?,0,0
SMILES,G9a inh,JMJD2A Tudor,BAZ2B block,HP1b binding inh,PLK1 PBD block,12-LOX inh
Cc1cccc(NC(=O)C(C)SCc2nc3sc(C)c(C)c3c(=O)[nH]2)n1 (stereo not drawn),45µM,0,0,0,0,0
O=C1CC(c2c(F)cccc2Cl)C2=C(COC2=O)N1 (stereo not drawn),0,0,0,0,0,0
COc1ccc(-n2nc(C(=O)NCC(=O)NCCCN3CCCCCC3)c3ccccc3c2=O)cc1Cl,25.1µM,0,0,0,0,0
CC(C)CC(=O)O/N=C1\C(=O)N(c2ccccc2)c2ccccc21,0,0[11.4 µM],0,0,30µM,0
COc1ccc(N2CCN(S(=O)(=O)c3c(C)[nH]c(C)c3C(=O)N3CCCCC3)CC2)cc1,?,0,?,0,0,0
O=S(Cc1ccccc1)Cc1ccc(F)cc1Cl (stereo not drawn),-,-,-,-,-,0
CC1=C(C)/C(=N\OS(=O)(=O)c2ccccc2)C=CC1=O,16µM,56µM,40µM,?,?,-
CCOc1ccccc1CN1CCc2nc(Nc3ccc4c(c3)OCCO4)ncc2C1,?,56µM,40µM,?,-,?
Cc1cccc(C)c1NC(=O)CSc1nnc(NC(=O)c2ccccc2C(=O)O)s1,50µM,0,0,0,0,?
COc1ccc(-n2c(C)cc(/C=C3\SC(=S)NC3=O)c2C)cc1,-,0,0,0,0,?
CC(C)Nc1oc(-c2cccc3ccccc23)nc1C#N,45µM,0,0,0,0,?
COc1cc(S(=O)(=O)NC2CCCCC2C)ccc1Cl (stereo not drawn),0,0,0,0,0,0
CCn1c(C)cc(C=C2C(=O)c3ccccc3C2=O)c1C,?,0,0,0,?,?
Cc1nc(N)sc1-c1csc(Nc2ccccn2)n1,?,79µM,0,0,?,0
CCOc1ccc(-n2c(N)c(C(=O)NCc3ccco3)sc2=S)cc1,?,0,0,0,21µM,?
O=C(c1cc2sccc2n1Cc1ccccc1)N1CCc2ccccc21,?,0,0,0,0,0
COc1cccc(CNS(=O)(=O)c2cc(-c3cc(C)no3)ccc2C(C)C)c1,71µM,0,0,0,0,0
CC(C)C[C@H](N)c1nnc(S(=O)(=O)Cc2cccc(F)c2)o1,?,0,?,0,?,0
Cc1ccc(NC(=O)CSc2ccc(-c3ccco3)nn2)cc1,39.8µM,0,0,0,0,0
CS(=O)(=O)N1CCCC1c1noc(CCC(=O)NCCN2CCCCC2)n1 (stereo not drawn),-,-,-,-,-,0
